What all share (experiment): DAPPL (digital affinity profiling via proximity ligation, sequencing); 10 mM Tris-HCl pH 7.5, 50 mM NaCl, 1 mM DTT, 4% glycerol, room temperature, 30 min; GST-TFs on glutathione beads, 16-mer random dsDNA library, 0.1% formaldehyde crosslink after washing; high values mean tight binding
What all share (conditions): protein: recombinant; tags: N-terminal GST; dsDNA, one strand shown

One test addresses T1, ELK4 (Homo sapiens, UniProt P28324-2 1-405).
T1 sequence: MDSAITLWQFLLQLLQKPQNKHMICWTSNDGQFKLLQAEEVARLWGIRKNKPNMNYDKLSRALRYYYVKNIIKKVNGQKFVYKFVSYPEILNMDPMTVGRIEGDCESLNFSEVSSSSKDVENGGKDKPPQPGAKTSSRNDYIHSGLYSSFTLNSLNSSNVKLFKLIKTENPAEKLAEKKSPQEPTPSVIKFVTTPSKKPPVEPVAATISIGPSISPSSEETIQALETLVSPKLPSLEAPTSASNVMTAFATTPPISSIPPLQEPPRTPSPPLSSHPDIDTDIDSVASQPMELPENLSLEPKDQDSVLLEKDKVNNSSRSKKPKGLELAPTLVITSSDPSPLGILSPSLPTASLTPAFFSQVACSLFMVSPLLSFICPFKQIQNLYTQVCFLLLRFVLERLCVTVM
An outline of the steps: (§1)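 Human transcription factors carrying a GST fusion were produced in yeast, bound to glutathione beads, tagged with DNA barcodes and pooled together with a tag-only sample. Each pool was held with 200 nmole of a random double-stranded 16-mer DNA library in Tris/NaCl/DTT/glycerol buffer for 30 min at room temperature, then washed, crosslinked in 0.1% formaldehyde, proximity-ligated with BsaI/T4 ligase (1 h, 37 °C), PCR-amplified and sequenced on an Illumina NextSeq500. Binding signal is the read frequency of each hexamer for a given factor divided by its frequency in the tag-only sample.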

Another test concerns the target T2, ETV2 (Homo sapiens, UniProt O00321 1-342).
T2 sequence: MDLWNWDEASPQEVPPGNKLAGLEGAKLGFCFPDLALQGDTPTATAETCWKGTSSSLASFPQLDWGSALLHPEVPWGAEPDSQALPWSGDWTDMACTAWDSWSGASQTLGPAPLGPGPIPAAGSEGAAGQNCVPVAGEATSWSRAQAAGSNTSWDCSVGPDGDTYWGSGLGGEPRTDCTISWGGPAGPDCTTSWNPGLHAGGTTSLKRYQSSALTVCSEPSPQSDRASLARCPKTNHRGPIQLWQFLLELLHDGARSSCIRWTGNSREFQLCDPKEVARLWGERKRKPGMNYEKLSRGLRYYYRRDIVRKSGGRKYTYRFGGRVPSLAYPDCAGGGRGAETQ
The method in brief: as §1

The target of a further test is T3, ELK1 (Homo sapiens, UniProt P19419 1-428).
T3 sequence: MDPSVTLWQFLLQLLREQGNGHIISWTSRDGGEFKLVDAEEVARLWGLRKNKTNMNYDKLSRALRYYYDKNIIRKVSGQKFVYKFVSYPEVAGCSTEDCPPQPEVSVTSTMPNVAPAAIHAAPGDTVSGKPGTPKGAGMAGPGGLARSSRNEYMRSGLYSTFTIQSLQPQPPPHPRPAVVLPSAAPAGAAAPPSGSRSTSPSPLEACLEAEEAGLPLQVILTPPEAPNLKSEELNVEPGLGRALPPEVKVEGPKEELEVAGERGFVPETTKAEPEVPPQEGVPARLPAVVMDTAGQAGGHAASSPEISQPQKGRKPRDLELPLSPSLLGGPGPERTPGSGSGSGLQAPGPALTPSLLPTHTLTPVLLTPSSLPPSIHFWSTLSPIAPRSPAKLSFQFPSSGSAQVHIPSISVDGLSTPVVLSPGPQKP
An outline of the steps: as §1

In another test the target is ELF1 (Homo sapiens, UniProt P32519 1-619). An outline of the steps: as §1
The next test concerns the target T4, FEV (Homo sapiens, UniProt Q99581 1-238).
T4 sequence: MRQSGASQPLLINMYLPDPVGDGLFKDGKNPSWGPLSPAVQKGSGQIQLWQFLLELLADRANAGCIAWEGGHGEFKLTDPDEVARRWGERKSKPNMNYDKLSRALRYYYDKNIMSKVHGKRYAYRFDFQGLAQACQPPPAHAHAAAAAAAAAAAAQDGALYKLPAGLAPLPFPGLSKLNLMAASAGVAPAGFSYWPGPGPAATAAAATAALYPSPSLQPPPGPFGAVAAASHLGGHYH
An outline of the steps:
as §1

The target of the next test is T5, ELF3 (Homo sapiens, UniProt P78545 1-371).
T5 sequence: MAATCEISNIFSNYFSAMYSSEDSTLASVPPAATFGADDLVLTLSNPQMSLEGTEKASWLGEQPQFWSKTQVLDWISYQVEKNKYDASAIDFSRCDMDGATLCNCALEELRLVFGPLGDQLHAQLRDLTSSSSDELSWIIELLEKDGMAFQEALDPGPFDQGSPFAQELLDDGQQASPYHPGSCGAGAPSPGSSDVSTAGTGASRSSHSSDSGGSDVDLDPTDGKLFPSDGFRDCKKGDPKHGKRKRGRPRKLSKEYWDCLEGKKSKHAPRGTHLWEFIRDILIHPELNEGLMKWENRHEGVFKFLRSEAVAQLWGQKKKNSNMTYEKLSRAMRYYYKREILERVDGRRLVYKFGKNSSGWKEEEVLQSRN
An outline of the steps: as §1

In the next test the target is ETV1 (Homo sapiens, UniProt P50549 1-477). An outline of the steps: as §1
The target in a further test is T6, GABPA (Homo sapiens, UniProt Q06546 1-454).
T6 sequence: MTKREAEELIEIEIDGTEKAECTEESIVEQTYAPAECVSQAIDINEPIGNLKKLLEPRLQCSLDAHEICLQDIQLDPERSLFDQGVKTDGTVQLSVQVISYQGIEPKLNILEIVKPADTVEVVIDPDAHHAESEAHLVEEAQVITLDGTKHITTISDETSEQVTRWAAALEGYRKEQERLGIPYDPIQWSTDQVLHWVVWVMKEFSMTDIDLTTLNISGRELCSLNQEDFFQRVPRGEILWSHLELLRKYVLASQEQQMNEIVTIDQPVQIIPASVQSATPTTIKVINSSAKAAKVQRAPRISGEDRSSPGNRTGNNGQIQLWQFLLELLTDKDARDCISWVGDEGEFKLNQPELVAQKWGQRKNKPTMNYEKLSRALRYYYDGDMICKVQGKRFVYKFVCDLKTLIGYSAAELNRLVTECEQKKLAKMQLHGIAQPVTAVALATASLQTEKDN
The method in brief:
as §1

Another test addresses SPI1 (Homo sapiens, UniProt P17947 1-270). An outline of the steps:
as §1

The next test addresses SPIB (Homo sapiens, UniProt Q01892 1-262). An outline of the steps: as §1
In a further test the target is CRX (Homo sapiens, UniProt O43186 1-299). An outline of the steps:
as §1

Another test addresses T7, ETS2 (Homo sapiens, UniProt P15036 1-469).
T7 sequence: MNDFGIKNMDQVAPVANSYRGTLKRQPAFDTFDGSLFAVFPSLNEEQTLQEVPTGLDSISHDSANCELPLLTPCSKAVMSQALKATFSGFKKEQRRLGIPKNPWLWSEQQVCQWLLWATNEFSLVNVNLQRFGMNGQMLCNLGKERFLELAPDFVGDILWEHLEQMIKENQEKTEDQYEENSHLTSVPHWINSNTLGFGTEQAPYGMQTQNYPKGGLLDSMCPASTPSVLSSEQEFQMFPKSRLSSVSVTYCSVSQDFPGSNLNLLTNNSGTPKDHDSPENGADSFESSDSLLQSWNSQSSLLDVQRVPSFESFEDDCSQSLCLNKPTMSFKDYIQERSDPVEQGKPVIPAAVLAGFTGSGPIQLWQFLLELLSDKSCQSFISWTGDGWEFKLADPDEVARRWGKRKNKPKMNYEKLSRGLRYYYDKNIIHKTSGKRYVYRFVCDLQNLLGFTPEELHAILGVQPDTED
The method in brief:
as §1

For a further test, the target named is T8, ETV3 (Homo sapiens, UniProt P41162-2 1-143).
T8 sequence: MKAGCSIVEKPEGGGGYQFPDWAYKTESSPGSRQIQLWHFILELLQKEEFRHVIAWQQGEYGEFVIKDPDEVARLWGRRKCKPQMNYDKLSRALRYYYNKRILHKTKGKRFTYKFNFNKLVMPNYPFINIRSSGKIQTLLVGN
An outline of the steps:
as §1

The next test has as its target ETV6 (Homo sapiens, UniProt P41212 1-452). An outline of the steps:
as §1

The target in a further test is T9, ETV3L (Homo sapiens, UniProt Q6ZN32 1-361).
T9 sequence: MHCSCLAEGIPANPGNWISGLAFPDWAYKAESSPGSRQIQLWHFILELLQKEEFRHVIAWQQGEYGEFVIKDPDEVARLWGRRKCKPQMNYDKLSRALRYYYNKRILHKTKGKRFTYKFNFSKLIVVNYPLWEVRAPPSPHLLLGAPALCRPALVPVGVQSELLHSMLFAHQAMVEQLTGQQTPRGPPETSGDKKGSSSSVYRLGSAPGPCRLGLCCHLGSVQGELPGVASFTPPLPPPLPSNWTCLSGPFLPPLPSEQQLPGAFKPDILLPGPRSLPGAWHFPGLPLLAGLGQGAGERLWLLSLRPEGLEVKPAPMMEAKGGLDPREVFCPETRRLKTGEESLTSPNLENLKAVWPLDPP
The method in brief:
as §1

The next test addresses T10, ELK3 (Homo sapiens, UniProt P41970 1-407).
T10 sequence: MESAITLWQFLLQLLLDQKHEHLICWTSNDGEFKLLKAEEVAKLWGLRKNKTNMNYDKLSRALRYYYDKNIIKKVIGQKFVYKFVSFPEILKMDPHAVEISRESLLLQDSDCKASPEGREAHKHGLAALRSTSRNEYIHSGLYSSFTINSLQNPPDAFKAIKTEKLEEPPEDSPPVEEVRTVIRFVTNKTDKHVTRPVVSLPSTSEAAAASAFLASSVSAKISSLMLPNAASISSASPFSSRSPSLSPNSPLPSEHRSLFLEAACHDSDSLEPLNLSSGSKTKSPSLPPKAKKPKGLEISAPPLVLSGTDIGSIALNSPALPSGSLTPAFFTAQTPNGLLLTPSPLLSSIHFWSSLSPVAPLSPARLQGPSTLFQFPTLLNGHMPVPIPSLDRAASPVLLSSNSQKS
The method in brief: as §1

For the next test, the target named is T11, ETV7 (Homo sapiens, UniProt Q9Y603 1-341).
T11 sequence: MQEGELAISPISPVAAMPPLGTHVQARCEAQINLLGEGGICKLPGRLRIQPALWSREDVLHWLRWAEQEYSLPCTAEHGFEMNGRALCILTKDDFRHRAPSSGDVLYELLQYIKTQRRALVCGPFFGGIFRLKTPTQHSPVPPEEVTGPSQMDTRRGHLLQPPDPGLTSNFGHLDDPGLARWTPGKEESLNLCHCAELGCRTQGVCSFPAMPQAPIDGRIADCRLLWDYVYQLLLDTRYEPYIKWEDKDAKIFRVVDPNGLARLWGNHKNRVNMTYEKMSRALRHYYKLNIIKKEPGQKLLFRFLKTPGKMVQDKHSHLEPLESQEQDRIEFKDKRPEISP
The method in brief:
as §1

Chain of CRX (O43186 whole entry): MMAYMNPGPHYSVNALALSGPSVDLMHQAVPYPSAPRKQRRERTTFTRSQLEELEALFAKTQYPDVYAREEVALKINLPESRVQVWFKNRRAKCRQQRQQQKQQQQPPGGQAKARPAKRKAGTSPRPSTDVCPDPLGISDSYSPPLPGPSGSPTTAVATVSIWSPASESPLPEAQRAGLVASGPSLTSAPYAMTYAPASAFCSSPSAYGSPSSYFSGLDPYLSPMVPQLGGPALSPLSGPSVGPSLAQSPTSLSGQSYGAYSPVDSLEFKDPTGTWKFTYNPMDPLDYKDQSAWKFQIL
Chain of ETV6 (P41212 whole entry): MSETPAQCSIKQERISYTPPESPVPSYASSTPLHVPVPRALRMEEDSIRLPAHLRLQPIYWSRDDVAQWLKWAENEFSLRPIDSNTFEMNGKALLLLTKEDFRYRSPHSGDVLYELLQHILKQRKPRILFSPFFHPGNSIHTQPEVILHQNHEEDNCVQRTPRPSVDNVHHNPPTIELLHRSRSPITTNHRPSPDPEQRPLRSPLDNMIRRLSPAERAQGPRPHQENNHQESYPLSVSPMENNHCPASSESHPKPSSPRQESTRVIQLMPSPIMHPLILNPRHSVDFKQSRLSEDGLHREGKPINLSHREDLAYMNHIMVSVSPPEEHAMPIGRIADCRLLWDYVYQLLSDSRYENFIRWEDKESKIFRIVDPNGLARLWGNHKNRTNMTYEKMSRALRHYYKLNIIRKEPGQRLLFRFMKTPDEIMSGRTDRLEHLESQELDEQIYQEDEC
Chain of ETV1 (P50549 whole entry): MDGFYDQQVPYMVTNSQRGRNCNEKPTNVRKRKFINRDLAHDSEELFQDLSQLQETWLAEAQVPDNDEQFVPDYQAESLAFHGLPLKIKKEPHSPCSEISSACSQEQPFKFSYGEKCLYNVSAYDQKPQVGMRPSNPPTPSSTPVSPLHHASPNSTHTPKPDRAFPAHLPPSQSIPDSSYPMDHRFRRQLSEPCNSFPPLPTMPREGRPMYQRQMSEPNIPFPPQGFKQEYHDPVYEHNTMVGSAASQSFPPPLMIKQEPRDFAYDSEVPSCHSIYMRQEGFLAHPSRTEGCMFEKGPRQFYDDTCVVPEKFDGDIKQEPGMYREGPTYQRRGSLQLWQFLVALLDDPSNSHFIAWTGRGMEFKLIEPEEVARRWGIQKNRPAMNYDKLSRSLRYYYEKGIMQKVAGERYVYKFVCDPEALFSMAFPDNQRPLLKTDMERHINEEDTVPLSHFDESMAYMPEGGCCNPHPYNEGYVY
Chain of ELF1 (P32519 whole entry): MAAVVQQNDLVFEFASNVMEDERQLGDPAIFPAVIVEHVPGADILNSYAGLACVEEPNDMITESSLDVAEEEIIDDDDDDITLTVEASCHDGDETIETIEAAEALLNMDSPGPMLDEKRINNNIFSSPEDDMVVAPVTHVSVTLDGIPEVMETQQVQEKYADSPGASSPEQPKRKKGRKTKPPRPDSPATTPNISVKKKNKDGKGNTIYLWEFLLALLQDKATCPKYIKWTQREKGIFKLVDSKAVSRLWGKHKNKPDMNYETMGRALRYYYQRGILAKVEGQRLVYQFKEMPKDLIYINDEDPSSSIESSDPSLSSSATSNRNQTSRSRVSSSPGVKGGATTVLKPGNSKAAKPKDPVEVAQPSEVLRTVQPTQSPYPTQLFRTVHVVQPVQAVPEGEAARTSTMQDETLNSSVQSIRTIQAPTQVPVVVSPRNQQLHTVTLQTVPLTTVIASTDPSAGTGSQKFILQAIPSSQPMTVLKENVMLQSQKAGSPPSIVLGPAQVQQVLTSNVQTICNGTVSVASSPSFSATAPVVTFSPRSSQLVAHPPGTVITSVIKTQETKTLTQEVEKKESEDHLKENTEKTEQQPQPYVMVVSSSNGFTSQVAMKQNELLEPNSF
Chain of SPIB (Q01892 whole entry): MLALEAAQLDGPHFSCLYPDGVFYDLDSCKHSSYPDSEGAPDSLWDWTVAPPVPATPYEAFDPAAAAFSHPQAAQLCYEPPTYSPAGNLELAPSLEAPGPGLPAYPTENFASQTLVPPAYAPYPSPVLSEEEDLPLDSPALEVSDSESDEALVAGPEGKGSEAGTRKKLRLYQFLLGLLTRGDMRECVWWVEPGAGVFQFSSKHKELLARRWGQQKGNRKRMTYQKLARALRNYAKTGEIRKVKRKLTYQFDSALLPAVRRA

Regarding GTAACG, the binding signal with ELK4 was 1.03 fold enrichment (6-mer frequency, TF over GST control); in the test with ETV2 it was 1.08 fold enrichment (6-mer frequency, TF over GST control).
For the sequence CCATAG, the binding signal in the test with ELK4 is 1.06 fold enrichment (6-mer frequency, TF over GST control); with ETV2, 1.01 fold enrichment (6-mer frequency, TF over GST control).
For the sequence GCCACA, the binding signal was 1.02 fold enrichment (6-mer frequency, TF over GST control) with ELK1; 1.01 fold enrichment (6-mer frequency, TF over GST control) with ELF1; 1.06 fold enrichment (6-mer frequency, TF over GST control) in the test with FEV; 1.07 fold enrichment (6-mer frequency, TF over GST control) with ELF3; 1.08 fold enrichment (6-mer frequency, TF over GST control) with ETV1.
ATAACG: the binding signal was 1.04 fold enrichment (6-mer frequency, TF over GST control) with ELK1; 1 fold enrichment (6-mer frequency, TF over GST control) in the test with GABPA; 1.01 fold enrichment (6-mer frequency, TF over GST control) with SPI1; 1.01 fold enrichment (6-mer frequency, TF over GST control) in the test with SPIB; 1 fold enrichment (6-mer frequency, TF over GST control) with CRX; 1.05 fold enrichment (6-mer frequency, TF over GST control) with ETS2. In addition, the binding signal with ETV3 is 1.05 fold enrichment (6-mer frequency, TF over GST control); in the test with ETV6, 1.03 fold enrichment (6-mer frequency, TF over GST control).
For GCGCAC, the binding signal is 1.07 fold enrichment (6-mer frequency, TF over GST control) with ELK4 and 1.03 fold enrichment (6-mer frequency, TF over GST control) in the test with ETV3L.
As for CAAGCC, the binding signal with GABPA was 1.03 fold enrichment (6-mer frequency, TF over GST control); with ELK3, 1.06 fold enrichment (6-mer frequency, TF over GST control); in the test with ELK4 it was 1.07 fold enrichment (6-mer frequency, TF over GST control); with ETV2, 1.06 fold enrichment (6-mer frequency, TF over GST control); with ELF3 it was 1.12 fold enrichment (6-mer frequency, TF over GST control); with ETV7, 1.02 fold enrichment (6-mer frequency, TF over GST control). The binding signal with ETV3 is 1.02 fold enrichment (6-mer frequency, TF over GST control).

For the origin of these results see publication PMC7862700, “An all-to-all approach to the identification of sequence-specific readers for epigenetic DNA modifications on cytosine”.
